# Compounds with a hit are over-represented: about 6.5% of the library has one in this group of screens.
# Spn PMK inh: S. pneumoniae PMK inhibitors, primary screen, biochemical, mevalonate pathway, pilot trial included | purified PMK, PK/LDH-coupled NADH absorbance 340 nm | phosphomevalonate kinase (Streptococcus pneumoniae D39) | 0.49% of 65,000 active | inhibition, % at 10 µM;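 active = top-ranked compounds by inhibition in the single 10 µM screen, taking a fixed number of the strongest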;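 also: 0% = full reaction with DMSO carrier and 100% = background rate without enzyme reaction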
# Spn MK inh: S. pneumoniae MK inhibitors, primary screen, biochemical, PK/LDH-coupled NADH absorbance; mevalonate kinase [Streptococcus pneumoniae D39]; purified MK, PK/LDH-coupled NADH absorbance 340 nm; inhibition, % at 10 µM; 0.48% of 65,000 active; AID 555, 2006;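 active = ranked among the strongest by inhibition in the single 10 µM screen, a fixed top-ranked set picked for dose follow-up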
# NADH coupling: inhibitors of PK/LDH coupling enzymes, profiling panel, artefact control, biochemical, MLSMR library. coupled PK/LDH NADH assays, four targets. IC50, µM (series often up to 10 µM), without a hit: top-dose inhibition. 0.02% of 65,000 active;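 active = single-dose screening hits from any of four coupled enzyme assays that gave an IC50 when retested across doses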;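 also: the DPM-DC format reads NADH fluorescence rather than 340 nm absorbance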
# Autofluor 339: intrinsic fluorescence of library compounds, ex339/em460 – biochemical, MLSMR library, data from DPM-DC assay, artefact control, profiling panel; compound autofluorescence, ex339/em460 nm, NADH buffer; stronger effect = higher value; 1 = no-compound wells, NADH background; fluorescence fold increase at 10 µM; 5.5% of 65,000 active; AID 709, 2007;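 active = at 10 µM, mean starting fluorescence two-fold or more over control wells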;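 also: signal is the first read of a kinetic run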
# DPM-DC inhibit: S. pneumoniae DPM-DC inhibitors, primary screen, biochemical, PK/LDH-coupled NADH fluorescence. diphosphomevalonate decarboxylase (Streptococcus pneumoniae D39). purified DPM-DC. calls only at 10 µM. 0.49% of 65,000 active. AID 556, 2006;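 active = the 320 compounds with the highest percent inhibition in the single-dose primary screen, excluding strongly autofluorescent ones, cut at about 32% in these data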;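 also: kinetic rate of NADH fluorescence loss reporting ADP formed by the decarboxylase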
# Abs 340nm: compound light absorbance at 340 nm, profiling panel, artefact control, biochemical, MLSMR library, data from PS, PMK, MK assays | 65,000 tested, under 10 active | fold change at 10 µM | compound absorbance at 340 nm, fold over control | AID 708, 2007;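 active = at 10 µM dose, initial 340 nm absorbance at least 2 fold that of control wells; inactive = change under 2 fold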;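 also: initial absorbance extrapolated from kinetic A340 decline of NADH oxidation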
# Numbers without * were called inactive; i = inactive; . = no result given; + = active, no number.
SMILES,Spn PMK inh,Spn MK inh,NADH coupling,Autofluor 339,DPM-DC inhibit,Abs 340nm
CC(C)Oc1ccc(/C(O)=C2/C(=O)C(=O)N(CCN(C)C)C2c2ccco2)cc1 (stereo unspecified),0,5,2%,1.1,i,1.1
CN(C)c1oc(-c2ccccc2Cl)nc1S(=O)(=O)c1ccccc1,0,8,7%,1.1,i,1.1
Cc1cc2oc(=O)cc(C)c2c(=O)o1,9,0,10%,1.2,i,1
Cc1cccc(-n2c(=O)[nH]c3c(C(N)=O)nc(C(C)C)nc32)c1,10,0,5%,5*,.,1
CC(OC(=O)c1cccs1)C(=O)NCC1CCCO1 (stereo unspecified),25*,0,9%,0.99,i,0.99
Cc1cccc(NS(=O)(=O)c2ccc(Oc3ccccc3)cc2)n1,8,7,15%,2.9*,i,1
CCOC(=O)N1CCC(NC(=O)c2cc3c(-c4ccc(Cl)cc4)nn(C)c3s2)CC1,10,6,8%,2.1*,.,1.1
CCc1nnc2sc(-c3ccc(NC(=O)c4ccc5c(c4)OCCO5)cc3)nn12,0,8,4%,3.9*,.,1.1
COC(=O)C1=C(C)N(c2ccc(Cl)c(Cl)c2)C(=O)C1,0,0,0%,1.1,i,1.1
N#Cc1nc(-c2ccco2)oc1N1CCN(c2cccc(Cl)c2)CC1,11,12,6%,1.2,i,1
O=C(COC(=O)c1cc(-c2cccs2)nc2ccccc12)NCc1ccco1,15,2,9%,4.9*,.,1
CCOc1ccc2[nH]c(=O)c(CN(Cc3ccc(C)cc3)C(=O)N3CCCC3)cc2c1,11,0,9%,2.6*,i,1
COC(=O)c1[nH]c2ccccc2c1NC(=O)CN1CCN(Cc2ccc3c(c2)OCO3)CC1,6,13,9%,1.6,i,1
COc1ccc(NC(=O)c2cnc3ccccn3c2=O)c(OC)c1,4,0,1%,1.1,i,1.2
Cc1nc2c(C(=O)NCc3ccc(F)cc3)c[nH]n2c(=O)c1Cl,20,5,12%,1.3,i,1.1
CC1CN(C(=O)c2cc3c(=O)n4ccccc4nc3s2)CC(C)O1 (stereo unspecified),18,0,9%,4.9*,.,1.1
Cc1ccc(NC2=NC(c3ccco3)n3c(nc(C)cc3=O)N2)c(C)c1 (stereo unspecified),6,4,3%,1.1,i,1.1
CC1CCN(C(=O)CSc2ccc3nnc(-c4ccc(F)cc4)n3n2)CC1,12,1,5%,2.3*,i,1
Cc1cc(C(=O)COc2ccc3ccc(=O)oc3c2)c(C)n1Cc1cccs1,12,0,13%,2.6*,i,1.1
CCOc1nc(-c2ccc(C)cc2)ccc1-c1noc(-c2cccnc2)n1,3,9,10%,3*,i,1.1
CCS(=O)(=O)NCCc1cc2c(OC)ccc(OC)c2[nH]c1=O,15,9,5%,1.1,i,1
O=C(NC1CCCc2ccccc21)C1CCN(c2c3c(nc4ncnn24)CCC3)CC1 (stereo unspecified),6,5,6%,4.7*,.,1.1
CCCn1c(=NC(=O)c2ccco2)c(C(=O)OCC)cc2c(=O)n3ccccc3nc21,1,3,2%,3.8*,.,1.1
Cn1c(=O)oc2cc(S(=O)(=O)NCCC(=O)N3CCc4ccccc43)ccc21,8,0,3%,1.1,i,1
COc1ccc(OC)c(C2=NO[C@@H]3C(=O)N(c4cc(Cl)ccc4OC)C(=O)[C@H]23)c1,14,7,11%,2*,i,1.1
SMILES,Spn PMK inh,Spn MK inh,NADH coupling,Autofluor 339,DPM-DC inhibit,Abs 340nm
COc1ccc(/C(O)=C2\C(=O)C(=O)N(CCCN(C)C)C2c2ccccc2F)cc1Cl (stereo unspecified),17,9,9%,1.1,i,1.1
O=C(O)c1[nH]c2ccccc2c1NS(=O)(=O)Cc1ccccc1,4,3,6%,2.4*,i,1
CCOc1cccc(OCCCNCCCOC)c1,0,40*,13%,1.1,i,1.1
Cc1cc(C)c(C#N)c(N2CCSCC2)n1,11,10,13%,2.7*,i,1
CCN(CCNC(=O)C1CCN(c2nnc(-n3cccc3)s2)CC1)c1ccccc1,11,11,21%,0.94,+,1
CCc1ccc2[nH]c(=O)c(CN(Cc3ccc(OC)cc3)Cc3nnnn3CCOC)cc2c1,0,9,6%,1.4,i,1.1
CC(C)=C1C2CC2C2C(C(=O)O)C12 (stereo unspecified),9,0,3%,1.1,i,0.99
Cc1ccc(S(=O)(=O)Nc2ccccc2C(N)=O)cc1,6,0,3%,3.9*,.,1.1
Cc1ccc(-n2nnnc2SCC(=O)N2c3ccccc3NC(=O)C2(C)C)cc1,13,13,9%,1.1,i,1
COC(=O)C1=C(C)OC(N)=C(C#N)C1c1cc(OC)c(OCC(N)=O)cc1Cl (stereo unspecified),37*,48*,41%,1.3,+,1
CCN(CC)C(=O)CN1CCN(c2ccccc2F)CC1,0,68*,23%,1.1,i,1.1
c1ccc(Cn2nnc3c(N4CCc5ccccc54)ncnc32)cc1,7,3,5%,4.3*,.,1
CCN(CC)S(=O)(=O)c1cccc(-c2nnc(SCC(=O)c3cc(C)n(C)c3C)o2)c1,12,0,4%,1.1,i,1
CCc1cc2c(NCCN3CCCCC3)ncnc2s1,24,2,9%,1.1,i,1
CCOc1ccccc1N1CCN(S(=O)(=O)c2ccc3c4c(cccc24)C(=O)N3)CC1,8,3,8%,1.3,i,1.1
Cn1c(C(=O)NCCCN2CCCC2=O)cc2c(=O)n(C)c3ccccc3c21,5,12,16%,1.5,i,1
CCn1cc(S(=O)(=O)CC(=O)Nc2ccc(OC)cc2)c2ccccc21,0,4,1%,0.99,i,0.98
CC1Cc2ccccc2N1c1ncnc2c1nnn2Cc1ccccc1 (stereo unspecified),8,0,5%,2.6*,i,1.1
Cn1c(Cc2ccccc2)nnc1SCC(=O)Nc1ccccc1N1CCOCC1,1,5,2%,1.1,i,1
Cc1c(NC(=O)COC(=O)c2cc3c4ccccc4n(C)c3s2)c(=O)n(-c2ccccc2)n1C,6,2,11%,3.2*,i,1.2
Cc1cc(N2CCCN(C)CC2)nc2cc(Cl)ccc12,1,0,1%,1.6,i,1.1
CCc1cc(=O)oc2cc(OC(C)=O)cc(OC(C)=O)c12,0,7,2%,2.4*,.,1
O=C1CCCC2=C1C(c1ccncc1)c1c(nc(SCc3ccccc3Cl)[nH]c1=O)N2 (stereo unspecified),6,9,11%,2.1*,i,1
COc1ccc(S(=O)(=O)Nc2ccccc2C(=O)NCc2ccco2)cc1Br,1,6,5%,1.6,i,1
CCCc1nnc(NC(=O)c2c(O)c3cccc4c3n(c2=O)CCC4)s1,12,10,10%,2.8*,i,1
CC(=O)Oc1cc(OC(C)=O)c2c(C)cc(=O)oc2c1,0,0,0%,2.2*,.,1.1
COc1ccc2nc(NCc3ccccc3)[nH]c2c1,10,9,6%,1.1,i,1

# Compound activity deposited in PubChem BioAssay by SRMLSC.
